High-throughput results: PubChem BioAssay, Broad Institute
Most compounds without a hit are left out; they make up all but 2.9% or so of the library.
N-glyco inh: N-linked glycosylation inhibition | actives 0.23% (n = 360,000) | reporter increase, % at 12.5 µM | AID 588692 | D54 ERlucT glycosylation luciferase reporter, 24 h; percent of 100 nM tunicamycin response;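 active = mean luciferase reporter signal, scaled so untreated is 0 and the glycosylation-blocking control 100, at or above a set limit in every replicate; inconclusive = mean reaches the limit but not every replicate does; inactive = mean below the limit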;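 note: luciferase carries N-glycosylation sites so blocking glycosylation raises the light; 0% = median of neutral control wells and 100% = median of 100 nM tunicamycin wells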
NSD2 HMT inh: blocks human histone methyltransferase NSD2; O96028; NSD2 peptide methylation, AlphaScreen, 120 min; inhibition, % at 12.5 µM; actives 0.54% (n = 310,000); in the data active = inhibition above about 50%
MITF TRPM1 HTS: increases MITF-driven TRPM1 promoter luciferase signal; SK-MEL-5 TRPM1-promoter luciferase, 24 h; % of positive control, neutral wells = 0; actives 0.75% (n = 300,000); activation, % at 12.5 µM;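 active = mean activation of at least 80% with every replicate also reaching 80%; inconclusive = mean reaches 80% but some replicate falls short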;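 note: 0% = neutral control wells and 100% = parthenolide positive control wells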
PfHsp90 yeast 2: reduces growth (ATP signal) of yeast expressing P. falciparum Hsp90; inhibition, % at 9.4 µM; actives 0.32% (n = 310,000); S. cerevisiae expressing PfHsp90, BacTiter-Glo ATP, 48 h; yeast lacking PDR1 and PDR3 efflux regulators;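 active = every replicate shows inhibition above about 80%, whatever the replicate mean, limit read from the data; inconclusive = mean inhibition reaches the set limit but some replicate falls short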;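 note: 0% = DMSO neutral controls and 100% = 20 µM radicicol positive controls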
Wnt act: Wnt/beta-catenin pathway activation; actives 1.2% (n = 300,000); activation, % at 9.35 µM; AID 743398; Wnt/beta-catenin reporter cell assay, activator, plate reader; in the data active = activation above about 30%, passing the limit was not always enough; inconclusive = no clear call, values can overlap the other calls;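 note: 0% = neutral control wells and 100% = positive control wells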
TRPM1 prom inh: reduces MITF-dependent TRPM1 promoter luciferase signal; SK-MEL-5 TRPM1 promoter luciferase, 24 h; inhibition, % at 12.5 µM; actives 0.83% (n = 330,000);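 active = mean inhibition across replicates of 60% or more, whatever share of single replicates reaches that level; inconclusive = some that reach 60%, reason not given; inactive = mean inhibition across replicates below 60%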
Starred values were filed as active, the others as inactive.

`CS(=O)(=O)c1cccc(C(=O)Nc2ccc3c(c2)OCCCO3)c1` gave N-glyco inh -0.7, NSD2 HMT inh 2.1, MITF TRPM1 HTS 81.3*, PfHsp90 yeast 2 0.1, Wnt act 13.6 and TRPM1 prom inh -79.3.
For O=C(Cc1ccc(NC(=O)C2CCCN(C(=O)C3CCC3)C2)cc1)Nc1ccc(C(=O)N2CCOCC2)cc1 (stereo not given) the results were N-glyco inh 1.3, MITF TRPM1 HTS -8.5, PfHsp90 yeast 2 8.9, Wnt act -1.8 and TRPM1 prom inh 2.4.
For Cc1nc2c(-c3ccccc3)c(C)nn2c(N)c1-c1ccccc1 the results were N-glyco inh -2.5, NSD2 HMT inh -1.2, MITF TRPM1 HTS 86.5*, PfHsp90 yeast 2 -2.3 and TRPM1 prom inh -86.2.
`COc1ccccc1CCn1cnc(-c2ccccc2)c1CC(C)C` gave Wnt act -2.6.
For Cc1sc2ncnc(N/N=C/c3ccccc3O)c2c1C the results were N-glyco inh -12.2, NSD2 HMT inh -0.6, MITF TRPM1 HTS -15.3, PfHsp90 yeast 2 100.6* and TRPM1 prom inh 16.9.
`CCn1c(C)nc2cc(-c3nc4n(n3)Cc3ccccc3-4)ccc21` gave N-glyco inh -18.5, MITF TRPM1 HTS -97.1, PfHsp90 yeast 2 55.0, Wnt act -11.4 and TRPM1 prom inh 97.5*.
Screening O=C(CN1C(=O)C2(OCCCO2)c2ccccc21)NCc1ccc(F)cc1 returned NSD2 HMT inh -0.5.
For Cc1nc(SCc2ccccc2)nc2c1CCC2 the results were N-glyco inh -5.4, NSD2 HMT inh -4.2, MITF TRPM1 HTS 93.4*, PfHsp90 yeast 2 -22.5, Wnt act 16.5 and TRPM1 prom inh -86.4.
Screening CN1C/C(=C/c2ccccc2[N+](=O)[O-])C(=O)/C(=C\c2ccccc2[N+](=O)[O-])C1 returned N-glyco inh 12.4, NSD2 HMT inh 4.5, PfHsp90 yeast 2 12.5, Wnt act -25.0 and TRPM1 prom inh 62.3*.
For Cc1ccc(NC(=S)c2ccccc2)cc1 the results were N-glyco inh -3.8, NSD2 HMT inh 2.8, MITF TRPM1 HTS 81.5*, PfHsp90 yeast 2 19.1, Wnt act inconclusive and TRPM1 prom inh -79.5.
Screening COc1ccc(S(=O)(=O)N(CC(=O)NCc2ccncc2)c2ccc(C)cc2)cc1Br returned N-glyco inh 2.1, NSD2 HMT inh 20.8, MITF TRPM1 HTS 6.1, PfHsp90 yeast 2 1.4, Wnt act -8.4 and TRPM1 prom inh -5.8.
`CC(=O)Nc1nc2ccc(NC(=O)c3ccco3)cc2s1` gave N-glyco inh 0.6, NSD2 HMT inh 2.1, MITF TRPM1 HTS 33.7, PfHsp90 yeast 2 3.4, Wnt act -0.5 and TRPM1 prom inh -32.0.
For Cc1ccc(-n2c(C)csc2=N)cc1 the results were N-glyco inh -3.6, NSD2 HMT inh 1.8, MITF TRPM1 HTS 58.8, PfHsp90 yeast 2 -2.4 and TRPM1 prom inh -56.0.
For O=C(CCn1nnnc1CN1CCOCC1)N1CCC(c2ccccc2F)C1 (stereo not given) the results were N-glyco inh 0.1, NSD2 HMT inh -0.4, MITF TRPM1 HTS 0.0, PfHsp90 yeast 2 -26.6, Wnt act 0.1 and TRPM1 prom inh -0.5.
Cc1ccc2c(c1)sc1nc(=O)n(-c3ccccc3)c(=O)n12 was read as N-glyco inh -13.4, MITF TRPM1 HTS 47.8, PfHsp90 yeast 2 9.4, Wnt act 54.8* and TRPM1 prom inh -99.9.
For CCCC(=O)Nc1nc2ccc(OCC)cc2s1 the results were N-glyco inh -2.7, MITF TRPM1 HTS 96.5*, PfHsp90 yeast 2 -4.2, Wnt act 41.1* and TRPM1 prom inh -98.2.
CCOC(=O)N[C@H](C(=O)N1CCC[C@H]1C(=O)NCc1ccccc1)C(C)C was read as Wnt act -2.3.
Screening COC(=O)[C@]12C[C@H](CC(=O)NCc3cccc(C(F)(F)F)c3)C(=O)N(Cc3ccccc3)C1=C[C@H](C(C)C)O[C@@H]2C1CC1 returned Wnt act -6.3.
`CCCNC(=O)C1CC(=O)N(c2ccc(OCc3ccc(F)cc3)cc2)C1` (stereo not given) gave N-glyco inh -9.0, NSD2 HMT inh -0.7, MITF TRPM1 HTS 49.3, PfHsp90 yeast 2 14.9, Wnt act 9.5 and TRPM1 prom inh -50.6.
`O=C(CNC(=O)c1ccccc1)OCc1cccc(Br)c1` gave N-glyco inh -0.1, NSD2 HMT inh -2.2, MITF TRPM1 HTS -1.4, PfHsp90 yeast 2 3.6, Wnt act -0.6 and TRPM1 prom inh 2.7.
`Nc1[nH]c(C(=O)c2ccccc2)c(-c2cccc3ccccc23)c1C(=O)NCc1ccc(Cl)cc1Cl` gave Wnt act -3.5.
Screening CCOc1ncccc1C(=O)OCC(=O)NCc1ccc(C(=O)OC)cc1 returned N-glyco inh 0.9, NSD2 HMT inh -0.8, PfHsp90 yeast 2 0.1 and Wnt act -2.1.
For Cn1c(-c2ncc(F)cc2F)cc2onc(-c3c(F)cccc3Cl)c2c1=O the results were N-glyco inh -5.9, MITF TRPM1 HTS 87.5*, PfHsp90 yeast 2 -8.1, Wnt act 39.8* and TRPM1 prom inh -83.2.
For Nc1c(N(Cc2ccccc2)C(=O)COc2ccc([N+](=O)[O-])cc2)c(=O)[nH]c(=O)n1Cc1ccccc1 the results were N-glyco inh 123.1*, NSD2 HMT inh -1.4, MITF TRPM1 HTS 35.4, Wnt act -1.9 and TRPM1 prom inh -37.0.
`Oc1ccc(CCNc2c3ccccc3nc3ccccc23)cc1O` gave N-glyco inh 37.4*, NSD2 HMT inh 16.9, PfHsp90 yeast 2 14.0, Wnt act 0.1 and TRPM1 prom inh 72.0*.
For CC(C)(C)C1CCc2c(C(=O)N/N=C/c3cccs3)csc2C1 (stereo not given) the results were N-glyco inh -0.1, NSD2 HMT inh -0.9, MITF TRPM1 HTS 124.4*, PfHsp90 yeast 2 3.3, Wnt act 18.7 and TRPM1 prom inh -124.9.
`O=[N+]([O-])/C=C/c1cn(Cc2ccccc2)c2ccccc12` gave N-glyco inh 0.0, NSD2 HMT inh 2.3, MITF TRPM1 HTS -19.1, PfHsp90 yeast 2 93.1* and TRPM1 prom inh 19.3.
Screening O=[N+]([O-])c1ccccc1/C=N/OCc1ccccc1 returned N-glyco inh -1.6, NSD2 HMT inh 0.6, MITF TRPM1 HTS 101.1*, PfHsp90 yeast 2 12.0, Wnt act 24.2 and TRPM1 prom inh -118.2.
CCC(C)c1ccc(O)c(NC(=O)c2cccnc2)c1 (stereo not given) was read as N-glyco inh -1.4, NSD2 HMT inh 5.7, MITF TRPM1 HTS 1.3, PfHsp90 yeast 2 -11.1 and TRPM1 prom inh -4.1.
Screening O=C(COc1ccc2ccccc2c1Br)Nc1cccnc1 returned N-glyco inh 0.1, NSD2 HMT inh -2.4, MITF TRPM1 HTS 114.2*, PfHsp90 yeast 2 -17.0, Wnt act 20.1 and TRPM1 prom inh -113.5.
Screening C[C@@H](CO)NC(=O)c1ccc2c3n(nc2c1)-c1ccc(Cl)cc1CO3 returned N-glyco inh 1.6, MITF TRPM1 HTS 101.9*, PfHsp90 yeast 2 21.1, Wnt act 46.5* and TRPM1 prom inh -104.0.
For COc1ccc(OC)c(S(=O)(=O)Nc2ccc3c(c2)n(C)c(=O)n3C)c1 the results were N-glyco inh 28.2*, NSD2 HMT inh 2.2, MITF TRPM1 HTS 11.8, PfHsp90 yeast 2 -4.9, Wnt act 0.4 and TRPM1 prom inh -12.8.
